About 2,600 (0.7%) of roughly 370,000 compounds were called active.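 How the source made its calls: active means inhibition above a per-plate cutoff, mean inhibition of test wells between control levels plus 3 SD (cut at about 38% in these data); inactive means the rest.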 The sample as a whole holds a higher share of actives than the screen did.

In the assay the target is COUP transcription factor 2 (Homo sapiens) (UniProt P24468). Briefly: NR2F2 transcriptional activity inhibitors, primary screen, cell-based, luciferase reporter, HEK293T, luminescence (AID 686940).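 Further: cells cotransfected with COUP-TFII expression vector driving the NGFI-A reporter; 0% = median of COUP-TF2 test wells and 100% = reporter-only cells.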 Conditions: HEK293T NGFI-A luciferase reporter, at 8.6 µM, stronger effect = higher value. A general note: In a reporter assay the amount or activity of a reporter protein is the signal.
Chain of COUP transcription factor 2 (Homo sapiens) (P24468 whole entry, looked up): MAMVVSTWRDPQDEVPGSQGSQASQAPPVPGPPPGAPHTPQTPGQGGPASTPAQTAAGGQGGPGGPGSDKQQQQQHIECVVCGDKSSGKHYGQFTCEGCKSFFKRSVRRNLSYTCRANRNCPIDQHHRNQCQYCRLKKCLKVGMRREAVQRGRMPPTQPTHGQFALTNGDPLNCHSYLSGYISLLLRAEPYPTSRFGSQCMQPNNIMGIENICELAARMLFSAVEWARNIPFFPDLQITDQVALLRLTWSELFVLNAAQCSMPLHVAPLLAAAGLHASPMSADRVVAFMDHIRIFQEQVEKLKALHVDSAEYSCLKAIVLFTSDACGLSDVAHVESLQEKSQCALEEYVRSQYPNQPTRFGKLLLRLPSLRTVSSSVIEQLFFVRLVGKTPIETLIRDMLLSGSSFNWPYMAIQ
The term inhibition denotes the relative decrease from the control value, in per cent. Turning to `CCc1ccccc1NC(=O)CSc1nnc(-c2cccs2)o1`, the inhibition is -16.3% (inactive).
Next, `COc1ccc(/C=C2/SC(=O)N(CCCCCC(=O)Nc3ccccc3C(=O)O)C2=S)cc1`: 48% (active); `CCOc1ccc(NS(=O)(=O)c2ccc(Cl)c(C(=O)N(C)Cc3cccnc3)c2)cc1`: -10.5% (inactive).
Next, `Cc1cc(C(=O)COC(=O)CNC(=O)c2ccc(F)cc2)c(C)n1Cc1ccco1`: 22.8% (inactive).
For the molecule `O=C(NCc1ccco1)C1CCCN(S(=O)(=O)c2ccc(Cl)s2)C1` (stereo unspecified), the inhibition is -2.82% (inactive).
As to `COc1ccc(CN2C/C(=C/c3ccccc3)N3C(=O)C[C@@H](c4ccccc4)N=C23)c(OC)c1`, the inhibition is 4.08% (inactive).
Consider `COC[C@@H]1CCCN1c1ccc2c(c1)O[C@H](C)CCN(C1CC1)S2(=O)=O`, for which the inhibition was -10.8% (inactive).
Next, `CC(=O)Nc1nc2ncccn2c1-c1ccc(C(F)(F)F)cc1`: 4.78% (inactive).
Consider `CCN(CC)C(=O)CC[C@@H]1CC[C@]2(CCCN(S(=O)(=O)C3CCCCC3)C2)O1`, for which the inhibition was 10.7% (inactive).
Consider `COc1ccc(N2CCN(CCNS(=O)(=O)c3ccc([N+](=O)[O-])cc3)CC2)cc1`, for which the inhibition is 15.2% (inactive).
In the case of `Cc1cc(C(=O)NC2CC(C)(C)Cc3c2cnn3-c2ccccc2)n[nH]1` (stereo unspecified), the inhibition was -4.58% (inactive).
As to `Cc1ccccc1CN1CCCCC(NC(=O)c2cccc(C#N)c2)C1=O` (stereo unspecified), the inhibition was -2.68% (inactive).
To `Cc1cc(C)nc(NC(=S)N2CCN(c3ccc(C(F)(F)F)cn3)CC2)c1` belongs 22.9% (inactive).
Take `CCc1ccccc1NC(=O)c1cc(-c2ccc3c(c2)OCO3)on1`: the inhibition is -0.24% (inactive).
Next, `C=C(C)C#CC(Cc1ccccc1)NCC1CC1` (stereo unspecified): 7.7% (inactive); `COC(=O)[C@]12C[C@H](CC(=O)NCCc3ccccc3OC)C(=O)N(Cc3ccco3)C1=C[C@H](C(C)C)O[C@@H]2C1CC1`: 3.03% (inactive); `O=C(CCC(=O)N1CCN(S(=O)(=O)c2ccc(Cl)cc2)CC1)NCc1cccc(C(F)(F)F)c1`: 53% (active).
As for `COc1ccc(C(=O)OCCN2CCN(C3CN(Cc4cn(Cc5ccccc5F)nn4)S(=O)(=O)C3)CC2)cc1OC` (stereo unspecified), the inhibition was 18.4% (inactive).
To `COc1ccc(/C=C2\CC3(OC(C)=O)CCCN2C3)cc1` (stereo unspecified) belongs -13.1% (inactive); to `CC(=O)Nc1c(-c2ccc(C)cc2)nc2ccc(Cl)cn12`, -17.9% (inactive).
To `COc1ccc(-n2c(SCC(=O)Nc3ccc(C)c(Cl)c3)nc3ccccc3c2=O)cc1` belongs 2.13% (inactive).
Next, `O=C(Nc1ccc(S(=O)(=O)N2CCOCC2)cc1)C1CCN(S(=O)(=O)c2ccc(Cl)cc2)CC1`: 44.8% (active).
`COc1ccc(S[C@]2(C(=O)N(C)C)CC(=O)N(c3ccc(OC)cc3)[C@@H]2c2ccc(OC)cc2)cc1`: the inhibition was -1.97% (inactive).
For `OCCN1CCN(c2ncnc3c2ncn3[C@H]2CN(Cc3ccco3)C[C@@H](CO)O2)CC1`, the inhibition is -8.87% (inactive).
For the molecule `O=C(Nc1ccc(F)cc1)Nc1nnc([C@H]2C[C@H](O)[C@@H](CO)O2)s1`, the inhibition was -2.93% (inactive).
As for `O=C(CCNC(=O)c1ccc(Cl)cc1)NC1CCCc2ccccc21` (stereo unspecified), the inhibition is -32.6% (inactive).
To `COC(=O)[C@H](C(C)C)N(CCc1cn(Cc2ccccc2)nn1)S(=O)(=O)c1ccc(F)cc1Br` belongs -0.51% (inactive); to `COc1ccc(OC)c(NC(=O)c2cc(-c3cc(F)ccc3OCC3CCCO3)n[nH]2)c1` (stereo unspecified), 87% (active).
To `Cc1ccc(-n2c(SCC(=O)Nc3cccc4ccccc34)nnc2-c2ccccn2)cc1` belongs 14.2% (inactive); to `Cc1ccc(-n2c(SCC(=O)Nc3ccc(S(=O)(=O)Nc4nccs4)cc3)nnc2-c2cccnc2)cc1`, 8.88% (inactive).
To `O=C(CCl)NC1CCCCN(Cc2cccc(C(F)(F)F)c2)C1=O` (stereo unspecified) belongs 4.87% (inactive); to `CN(c1ccc2nc3ccccc3c(=O)n2n1)C1CCCCC1`, 88.6% (active); to `Cc1ccc2nc(-c3ccccc3)c(CC3CCCCC3)n2c1`, -52.4% (inactive).
As to `COC(=O)c1ccccc1NC(=O)CSc1n[nH]c(-c2ccncc2)n1`, the inhibition was 8.9% (inactive).
As for `COc1ccc(CCNC(=O)CSc2nc3c([nH]2)c(=O)n(C)c(=O)n3C)cc1`, the inhibition is -4.66% (inactive).
Next, `CC[C@@H](C)[C@H](NC(=O)CCc1c(C)c2cc3c4c(oc3c(C)c2oc1=O)CCCC4)C(=O)O`: 39.7% (active); `O=C(c1cncc(Br)c1)N1CCN(c2ccc([N+](=O)[O-])cc2)CC1`: 9.04% (inactive); `Cc1c(CCC(=O)N[C@@H](CC(C)C)C(=O)O)c(=O)oc2c(C)c3oc4c(c3cc12)CCCC4`: 6.96% (inactive).
Consider `CCOc1ccc(-n2c(SCC(=O)Nc3cc(C)c(NC(=O)c4ccccc4)cc3OC)nnc2-c2cccs2)cc1`, for which the inhibition is 27.9% (inactive).
On to `COc1ccc(CC(=O)Nc2nc(-c3ccc(F)c(F)c3)cs2)cc1OC`, for which the inhibition is 64.1% (active).
On to `CN(CCc1ccccc1)C(=O)c1cccc(NC(=O)Cc2cccc(NC(=O)C3CCCN(C(=O)CCc4ccccc4)C3)c2)c1` (stereo unspecified), for which the inhibition was 44.5% (active).
In the case of `C=CCN1C(=O)[C@H](CC(=O)NCCCN2CCCC2=O)[C@@]2(C(=O)OCC)CCCC=C12`, the inhibition is -4.55% (inactive).
Turning to `Cc1nn(C(C)C(=O)NCCC2=CCCCC2)c(=O)c2nn(-c3ccccc3)c(C)c12` (stereo unspecified), the inhibition was -2% (inactive).
Next, `CCOC(=O)[C@]12CCCCC/C=C\1N(Cc1ccc(OC)cc1)C(=O)[C@H]2CC(=O)N1CCOCC1`: 13.5% (inactive).
For the molecule `C[C@@H]1ON(C)[C@H]2C[C@H]3c4[nH]c5cccc(-c6ccc7c(c6)OCO7)c5c4CCN3C[C@@H]12`, the inhibition was -15.3% (inactive).
Next, `CCCCNC(=O)C[C@@H]1C(=O)N(CCc2ccc(Cl)cc2)C2=CCCC[C@]21C(=O)OCC`: 15.3% (inactive); `CCOC(=O)[C@]12CCCC=C1N(CCCOC)C(=O)[C@@H]2CC(=O)N1CCOCC1`: 13% (inactive); `COC(=O)C[C@@H]1CC[C@@H]2[C@H](COc3ccc(NC(=O)c4cccc(F)c4)cc3C(=O)N2C)O1`: -0.62% (inactive).
On to `COc1ccc(C(=O)Nc2nc(-c3ccc(S(=O)(=O)N4CCOCC4)cc3)cs2)cc1`, for which the inhibition is 70.8% (active).
Next, `Cc1ccc(NC(=S)NNC(=O)CSc2nnc(SCc3ccccc3Cl)s2)cc1`: 9.26% (inactive); `CCN(C(=O)[C@@H](C1CC1)[C@@H](O)c1ccc2ccccc2c1)c1ccccc1`: 8.36% (inactive).
To `COc1cc(C(=O)OCCCN2CCOCC2)cc(OC)c1OC` belongs -1.26% (inactive).
To `C#CCNC(=O)C[C@H]1C[C@@]2(C(=O)OC)C(=C[C@H](C(C)C)O[C@@H]2C2CC2)N(Cc2ccco2)C1=O` belongs -5.51% (inactive); to `Clc1c(OCCCn2ccnc2)ccc2ccccc12`, -3.68% (inactive).
As to `CCOC(=O)N1CCN(C(=O)C[C@H]2C[C@@]3(C(=O)OC)C(=C[C@H](C(C)(C)C)O[C@@H]3C)N(Cc3ccc(Cl)cc3Cl)C2=O)CC1`, the inhibition was -1.12% (inactive).
Next, `O=C(NCC1CCCO1)c1ccc(S(=O)(=O)Nc2ccc(F)cc2)cc1` (stereo unspecified): -7.6% (inactive); `COc1ccccc1NC(=O)CSc1nnc(CNC(=O)c2ccccc2F)o1`: 1.36% (inactive).
As to `COC(=O)[C@]12C[C@H](CC(=O)NCc3cccs3)C(=O)N(CCc3ccc(OC)c(OC)c3)C1=C[C@H](C(C)C)O[C@@H]2C1CC1`, the inhibition is 17.9% (inactive).
With `COc1cccc2c1C(=O)c1c(O)c3c(c(O)c1C2=O)CC(O)(C(C)=NNC(=O)c1ccc(Cl)c(Cl)c1)CC3OC1CC(N)C(O)C(C)O1` (stereo unspecified), the inhibition is 52.1% (active).
To `O=C(CN1CCCc2ccccc21)NCc1ccc(F)cc1` belongs 5.12% (inactive).
Next, `COC(=O)c1cc(S(=O)(=O)N2CCN(C(=O)C3CCCO3)CC2)cn1C` (stereo unspecified): -3.24% (inactive); `COc1ccnc(NC(=S)N2CCN(c3ncc(C(F)(F)F)cc3Cl)CC2)c1`: -6.96% (inactive).
To `C=CCn1c(C)cc(C2=NNC(=NCC)SC2)c1C` belongs 94.5% (active).
For the molecule `Cc1ccc(NC(=O)C(c2ccccc2)N2CCN(C(=O)c3ccco3)CC2)cc1` (stereo unspecified), the inhibition is 3.53% (inactive).
To `CN(C)S(=O)(=O)c1ccc(C(=O)NCC(C)(C)N2CCOCC2)cc1` belongs 15.8% (inactive); to `COc1ccc(NS(=O)(=O)c2cc(NC(=O)c3ccc(S(=O)(=O)N(C)C)cc3)ccc2N2CCOCC2)cc1`, 9.06% (inactive); to `CC1CCN(c2ccc(C(=O)O)cc2NS(=O)(=O)c2ccc(Br)s2)CC1`, -3.26% (inactive).
Next, `CCOC(=O)N1CCN(C(=O)C[C@@H]2C(=O)N(CCc3ccc(Cl)cc3)C3=CCCC[C@]32C(=O)OCC)CC1`: 45.6% (active).
To `COc1ccc(CN2C(=O)N3Cc4cc(OC)ccc4C3CS2(=O)=O)cc1` (stereo unspecified) belongs -0.26% (inactive); to `COc1ccc(-n2c(SCC(=O)NC3CCCC3)nnc2-c2ccncc2)cc1`, 4.6% (inactive); to `CC(Nc1nc(C(F)(F)F)nc2ccccc12)c1cccs1` (stereo unspecified), -15.1% (inactive).
For the molecule `O=C1C=C(c2ccnc3cc(Cl)ccc23)C[C@@H](c2ccc3c(c2)OCO3)C1`, the inhibition is 56% (active).
Turning to `Cc1ccc(OCC(=O)Nc2ccc(N3CCN(C(=O)c4ccco4)CC3)cc2)c(C)c1`, the inhibition is 44.3% (active).
Next, `Cc1nc(CNc2ncnc3ccc(-c4ccc5c(c4)OCO5)cc23)cs1`: 10.5% (inactive); `Cc1ccc(-n2nc3c(=O)n(C(C)C(=O)NCc4ccc5c(c4)OCO5)nc(C)c3c2C)cc1` (stereo unspecified): 48.1% (active).
To `Cc1c[nH]c2cccc(-c3ccc(Cl)cc3)c12` belongs 1.03% (inactive); to `COc1ccc(-c2nc3ccc(Br)cn3c2Cc2ccc(C)cc2)cc1OC`, -32.3% (inactive).
To `CN(Cc1cccs1)C(=O)CN1C(=O)c2ccccc2S1(=O)=O` belongs -15.9% (inactive); to `CC(C)(CNC(=O)c1ccc(Cl)c(S(=O)(=O)N2CCc3ccccc3C2)c1)N1CCOCC1`, 65% (active); to `Cc1ccc(S(=O)(=O)N2CCCC(C(=O)N3CCN(C)CC3)C2)cc1` (stereo unspecified), 8.22% (inactive).
For the molecule `COc1ccc(C(=O)Nc2ccccc2C(=O)N/N=C/c2ccc(O)c(OC)c2)cc1`, the inhibition is 77.1% (active).

The values are drawn from PubChem BioAssay AID686940 (The Scripps Research Institute Molecular Screening Center, 2013).
